Measurements: PubChem BioAssay (NCI)
Compounds without any hit were thinned out: in the full panel of roughly 79,000, 15% have a hit. No stated cut-off is given here; in the data, active means growth inhibition above about 70%; inactive means the rest.

Key:
[1] = NCI Yeast Anticancer Drug Screen. Data for the rad50 strain (AID 155);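 further: 0% = growth of vehicle-only cultures of the same strain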; conditions: S. cerevisiae rad50 strain growth inhibition; at 50.0 µM; hits give high values
In short: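 Yeast carrying a defined DNA repair defect were exposed to test compounds, and growth was compared with vehicle-treated controls to give percent inhibition.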

[2] = NCI Yeast Anticancer Drug Screen. Data for the mec2-1 strain (AID 157); conditions: S. cerevisiae mec2-1 strain, at 50.0 µM, hits give high values
In short: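 Vehicle-treated cultures served as reference for growth inhibition of compound-exposed mec2-1 yeast.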

[3] = NCI Yeast Anticancer Drug Screen. Data for the sgs1 mgt1 strain (AID 161);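 further: 0% = growth of cultures given vehicle only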; conditions: S. cerevisiae sgs1 mgt1 strain, at 50.0 µM, hits give high values
In short: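 Inhibition of yeast growth, normalised to vehicle-treated controls, is reported for a strain bearing genetic alterations in DNA damage repair.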

[4] = NCI Yeast Anticancer Drug Screen. Data for the cln2 rad14 strain (AID 165);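 further: 0% = growth equal to vehicle treated cultures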; conditions: S. cerevisiae cln2 rad14 strain, at 50.0 µM, hits give high values
In short: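 Each compound was tested on cln2 rad14 yeast. Inhibition of growth was calculated against vehicle-exposed controls.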

[5] = NCI Yeast Anticancer Drug Screen. Data for the bub3 strain (AID 167); conditions: S. cerevisiae bub3 mutant strain, at 50.0 µM, hits give high values
In short: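 Compounds were applied to a genetically altered yeast strain carrying a cell-cycle control defect. Growth inhibition was scored against vehicle-treated controls.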

[6] = NCI Yeast Anticancer Drug Screen. Data for the mlh1 rad18 strain (AID 175); conditions: S. cerevisiae mlh1 rad18 strain growth inhibition; at 50.0 µM; hits give high values
In short: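 Vehicle-treated cultures served as the reference for growth inhibition in a yeast strain carrying DNA damage repair alterations exposed to each compound.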

Measured: growth inhibition

COc1ccc(C2SC(N)=Nc3c2c(C)nn3C(=O)c2ccc(Cl)cc2)cc1 (centres undefined)
inactive: [1] 3.7% | [2] -14.8% | [3] 22.6% | [4] -18.1% | [5] -11.3% | [6] 7.8%

NNC(=O)COc1ccc(Br)cc1Br
inactive: [1] 33.2% | [2] 4.25% | [3] -5.15% | [4] 26.4% | [5] 3.8% | [6] -1.25%

Cc1ccc(-c2c(C#N)c(-c3ccc(Cl)cc3)c(C#N)c(=O)n2NS(=O)(=O)c2ccc(C)cc2)cc1
inactive: [1] 20.9% | [2] 19.8% | [3] 30.4% | [4] 44.6% | [5] 15.7% | [6] 13.2%

O=C(c1ccccc1)C1CCCCC1
inactive: [1] 1.05% | [2] -3.65% | [3] -6.25% | [4] 6.45% | [5] 4.4% | [6] -3.7%

CC(C)C1=C(Cc2ccccc2)C(=O)O/C1=C\c1ccc(O)c(Cl)c1
inactive: [1] 2.8% | [2] -22.9% | [3] 28.2% | [4] 21.4% | [5] 6.05% | [6] -20.1%

BrCCCCCBr
inactive: [1] 12.4% | [2] 6.3% | [3] 1.5% | [4] -48.5% | [5] -5.45% | [6] 15.6%

COc1cc(/C=N/N2CC(=O)N(c3cccc(Cl)c3)CC2=O)cc(OC)c1
inactive: [1] -1.65% | [2] 5.7% | [3] -1.6% | [4] -12.8% | [5] -4.65% | [6] 26.7%

N#CCC(=O)Nc1ccccc1
inactive: [1] 37% | [2] 15.7% | [3] 5.8% | [4] -11.8% | [5] 6.25% | [6] 26.2%

C[n+]1ccn(S(=O)(=O)[O-])c1
inactive: [1] 1.9% | [2] 4.2% | [3] -4.35% | [4] 0.55% | [5] -19.6% | [6] -8.05%

Cc1ccc(/C=N/NC2=NCCN2)s1
inactive: [1] -0.4% | [2] 8% | [3] 4.35% | [4] 8.15% | [5] -5.05% | [6] 9.75%

Cc1ccc(N(CN2C(=O)CCC2=O)CS(=O)(=O)c2ccc(C)cc2)cc1
inactive: [1] -1.85% | [2] -8.6% | [3] -9.15% | [4] 21.4% | [5] -5.65% | [6] 0.8%

CC(=O)[CH-]C(=O)c1ccccc1.CC(=O)[CH-]C(=O)c1ccccc1.CCCCCCCCCCCCCCCCCC(=O)[O-].CCCCCCCCCCCCCCCCCC(=O)[O-].[Ti+4]
inactive: [1] 11.2% | [2] -11.2% | [3] -6.55% | [4] -9.7% | [5] 2% | [6] -0.45%

NC(Cc1ccc(F)cc1)(C(=O)O)c1ccccc1 (centres undefined)
inactive: [1] 5.2% | [2] 28.5% | [3] 8.55% | [4] -23.4% | [5] 5.85% | [6] 28.8%

COc1ccc(C(=O)O[C@@H]2CCN3CC[C@H](C)[C@H]23)cc1
inactive: [1] 7.4% | [2] -22.5% | [3] 7.3% | [4] 12.7% | [5] -6.35% | [6] -74.8%

C/C=C(\C)C(=O)N1c2ccccc2CC1c1c(C)[nH]c2ccccc12 (centres undefined)
inactive: [1] 29.1% | [2] 3.65% | [3] 21.2% | [4] 19.9% | [5] 23.8% | [6] 11.1%

CCOC(=O)c1ccc(NN=NC(C)(C)C)cc1
inactive: [1] 10.8% | [2] -8.5% | [3] -15.2% | [4] -29.2% | [5] -7.3% | [6] -11.1%

CC(=O)NNc1nc(C)c(C(=O)/C=C/C=C/c2ccccc2)s1
inactive: [1] -3.8% | [2] 39% | [3] 10.7% | [4] 10.3% | [5] 13.1% | [6] -21.8%

Clc1ccccc1SSc1ccccc1Cl
inactive: [1] 21.4% | [2] 23.9% | [3] 22.2% | [4] -9.2% | [5] 28.1% | [6] 29.9%

Cn1c2ccccc2c2ccc3c(c21)C(=O)C(c1ccccc1)=CC3=O
inactive: [1] 19.7% | [2] -21.2% | [3] -10.3% | [4] 17.6% | [5] -28.3% | [6] -5.85%
